# From PubChem BioAssay (EPA / NIEHS)
# “And” between values parts separate entries of the source, which are not always exact repeats. Equal entries are not always repeated. Records with an inconclusive call do not appear. More than one record can exist for a structure, and the calls need not agree. The source made the active and inactive calls. The calls were made as follows, unless noted: active = hit-call score of the fitted dose curve at least 0.9, where 1 is the maximum; inactive = score below 0.9.
# Tests used:
# [1] = CCTE_Shafer_MEA_dev_burst_rate: CCTE's Neural Network Formation Assay for Burst Rate, Shafer Lab (AID 2284042);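 as to AC50: potency for loss of burst rate below DMSO control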
# Procedure, shortened: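 Developmental network assay measuring how 12-day exposure of rat cortical neuron cultures alters bursting on extracellular MEA recordings. Values are AUC of well-mean burst rate across four recording days, relative to DMSO vehicle.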
# [2] = CCTE_Shafer_MEA_dev_per_burst_interspike_interval: CCTE's Neural Network Formation Assay for Burst Interspike Interval, Shafer Lab (AID 2284044);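 also: mean spike spacing inside bursts as AUC over recordings on days 5 7 9 12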;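 as to AC50: potency for a decrease of within-burst interspike interval below DMSO level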
# Procedure, shortened: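 Mean interspike interval within single-electrode bursts, averaged over bursting electrodes, from rat cortical cultures on MEA plates recorded on days 5, 7, 9 and 12. Continuous compound exposure from plating; trapezoidal AUC fitted downward relative to DMSO.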
# [3] = CCTE_Shafer_MEA_dev_burst_duration_mean: CCTE's Neural Network Formation Assay for Mean Burst Duration, Shafer Lab (AID 2284045);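 as to AC50: curve fitted for loss meaning shorter burst duration than DMSO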
# Procedure, shortened: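 Read-out: average first-to-last-spike interval within single-electrode bursts, averaged over bursting electrodes per well, then summarised as area under the curve across days 5, 7, 9 and 12. Developing rat cortical networks were exposed from day 0.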
# [4] = CCTE_Shafer_MEA_dev_interburst_interval_mean: CCTE's Neural Network Formation Assay for Mean Interburst Interval, Shafer Lab (AID 2284046);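 also: well-mean interburst interval of bursting electrodes as AUC over four recording days; curve fitted for decrease in interburst interval relative to DMSO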
# Procedure, shortened: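 Network formation assay in primary rat cortical cultures, exposed from DIV 0 to 12. Mean interburst interval per well, integrated as AUC over four recordings.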
# [5] = CCTE_Shafer_MEA_dev_inter_network_spike_interval_mean: CCTE's Neural Network Formation Assay for Mean Inter-network Spike Interval, Shafer Lab (AID 2284047);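 as to AC50: potency for a decrease in mean inter-network spike interval below DMSO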
# Procedure, shortened: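 Compound was given at plating to primary rat cortical neurons and renewed with full medium changes on DIV 5 and 9. Extracellular activity was recorded on days 5, 7, 9, 12; AUC values were fitted for loss relative to DMSO control.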
# [6] = CCTE_Shafer_MEA_dev_network_spike_number: CCTE's Neural Network Formation Assay for Number of Network Spikes, Shafer Lab (AID 2284048);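 also: synchronized bursts across electrodes counted on days 5 7 9 12 and integrated as AUC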;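 as to AC50: fit as a loss of signal meaning fewer network spikes than DMSO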
# Procedure, shortened: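 Developing networks of primary rat cortical neurons are treated over 12 days starting at plating, with media and compound fully replaced on DIV 5 and 9. Network spike counts from four recording days are integrated as trapezoidal AUC.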
# [7] = CCTE_Shafer_MEA_dev_network_spike_peak: CCTE's Neural Network Formation Assay for Mean Number of Electrodes in Network Spike, Shafer Lab (AID 2284049);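 as to AC50: fitted for loss of signal meaning fewer electrodes in network spikes than DMSO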
# Procedure, shortened: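 Rat cortical primary culture, 1.5 x 10^5 cells/well, 48-well MEA (16 electrodes/well). Dosing day 0 through DIV 12, full media/compound exchange DIV 5, 9. AxIS adaptive spike detection; AUC over days 5/7/9/12; loss-of-signal vs DMSO.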
# [8] = CCTE_Deisenroth_AIME_384WELL_CTox_Inactive: Cytotoxicity Assessment (CTOX) in CCTE's 384-well Estrogen Receptor Transactivation Assay without AIME metabolic competence (metabolism negative), Deisenroth Lab (AID 2284039; active = hit-call score of the fitted dose curve at least 0.9, where 1 is the maximum;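 also: cell viability via live-cell protease substrate cleaved to fluorescent probe; cells exposed 24 h to medium preincubated 2 h with alginate-water beads without S9; loss of fluorescence signal means loss of viability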)
# Procedure, shortened: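 Fluorescence from a live-cell protease substrate, read after 24 h in VM7Luc4E2 cells, indicated viability. Test medium came from a 2 h AIME step without hepatic S9 (alginate-water microspheres); concentrations spanned 0.002 - 200 uM, single technical replicate per run.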
# [9] = CCTE_Shafer_MEA_dev_active_electrodes_number: CCTE's Neural Network Formation Assay for Number of Active Electrodes, Shafer Lab (AID 2284040; active = hit-call score of the fitted dose curve at least 0.9, where 1 is the maximum;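 as to AC50: potency for loss of active electrodes versus DMSO so lower counts are hits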)
# Procedure, shortened: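 Rat cortical primary cultures, 1.5 x 10^5 cells/well, PEI-coated MEA, laminin drop. Continuous exposure DIV 0–12; full media/compound change DIV 5, 9. Readout: electrodes with mean firing ≥5 spikes/min; AUC across days; loss vs DMSO.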
# [10] = CCTE_Shafer_MEA_dev_bursting_electrodes_number: CCTE's Neural Network Formation Assay for Number of Bursting Electrodes, Shafer Lab (AID 2284043; active = hit-call score of the fitted dose curve at least 0.9, where 1 is the maximum;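 as to AC50: potency is for loss of bursting electrodes relative to DMSO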)
# Procedure, shortened: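 Read-out is the per-well number of electrodes bursting at least once every 2 minutes, recorded on days 5, 7, 9 and 12 and collapsed by trapezoidal area under the curve. Cultures were primary rat cortical neurons on MEA plates, treated continuously from plating.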
smiles,measurement,setting,value
COc1ccc(O)c(C(C)(C)C)c1,outcome,[1],inactive
same,outcome,[2],inactive
same,outcome,[3],inactive
same,outcome,[4],inactive
same,outcome,[5],inactive
same,outcome,[6],inactive
same,outcome,[7],inactive
Cc1ccccc1O,outcome,[8],inactive
Clc1ccc(Cl)cc1,outcome,[8],inactive
CO/C=C(/C(=O)OC)c1ccccc1COc1cccc(C(F)(F)F)n1,AC50,[9],229 nM (active) and 493 nM (active)
same,AC50,[1],280 nM (active) and 327 nM (active)
same,AC50,[10],203 nM (active) and 323 nM (active)
same,AC50,[2],594 nM (active) and 761 nM (active)
same,AC50,[3],231 nM (active) and 490 nM (active)
same,AC50,[4],534 nM (active) and 582 nM (active)
same,AC50,[5],364 nM (active) and 752 nM (active)
same,AC50,[6],179 nM (active) and 398 nM (active)
same,AC50,[7],212 nM (active) and 741 nM (active)
O=C(O)C(F)(F)C(F)(F)C(F)(F)C(F)(F)C(F)(F)C(F)(F)C(F)(F)C(F)(F)F,AC50,[8],164 µM (active)
same,outcome,[1],inactive
same,outcome,[2],inactive
same,outcome,[3],inactive
same,outcome,[4],inactive
same,outcome,[5],inactive
same,outcome,[6],inactive
same,outcome,[7],inactive
CCC(C)(c1ccc(O)cc1)c1ccc(O)cc1,AC50,[8],189 µM (active)
same,AC50,[9],4.56 µM (active)
same,outcome,[1],inactive
same,AC50,[10],3.23 µM (active)
same,outcome,[2],inactive
same,outcome,[3],inactive
same,outcome,[4],inactive
same,outcome,[5],inactive
same,outcome,[6],inactive
same,AC50,[7],10 µM (active)
C=CC(=O)NCNC(=O)C=C,AC50,[8],19.8 µM (active)
O=C(O)C(F)(F)C(F)(F)C(F)(F)C(F)(F)C(F)(F)F,outcome,[1],inactive
same,outcome,[2],inactive
same,outcome,[3],inactive
same,outcome,[4],inactive
same,outcome,[5],inactive
same,outcome,[6],inactive
same,outcome,[7],inactive
Clc1ccc(C(Cl)(Cl)Cl)cc1,outcome,[8],inactive
C1CC2OC2CC1C1CO1 (stereo not given),outcome,[8],inactive
Oc1ccc(C(c2ccc(O)cc2)(C(F)(F)F)C(F)(F)F)cc1,AC50,[9],16.4 µM (active)
same,outcome,[9],inactive
same,outcome,[1],inactive
same,AC50,[10],16.7 µM (active)
same,outcome,[10],inactive
same,outcome,[2],inactive
same,outcome,[3],inactive
same,outcome,[4],inactive
same,outcome,[5],inactive
same,outcome,[6],inactive
same,AC50,[7],16.9 µM (active) and 18.5 µM (active)
C[C@]12CCC(=O)C=C1CC[C@@H]1[C@@H]2CC[C@]2(C)C(=O)CC[C@@H]12,outcome,[8],inactive
Cc1ccccc1CO[C@@H]1C[C@@]2(C(C)C)CC[C@]1(C)O2,outcome,[8],inactive
Cc1cc2c3c(c1)C(c1ccccc1)=N[C@@H](NC(=O)c1ccncc1)C(=O)N3CC2,outcome,[8],inactive
CCCN(CCC)N=O,outcome,[8],inactive
CCCCCCCCCc1ccc(O)cc1,AC50,[8],146 µM (active)
ClC1=C(Cl)[C@]2(Cl)[C@@H]3[C@@H](Cl)[C@H]4O[C@H]4[C@@H]3C1(Cl)C2(Cl)Cl,AC50,[9],23.3 µM (active)
same,outcome,[1],inactive
same,AC50,[10],24.9 µM (active)
same,AC50,[2],15 µM (active)
same,outcome,[3],inactive
same,outcome,[4],inactive
same,outcome,[5],inactive
same,AC50,[6],2.98 µM (active)
same,AC50,[7],25 µM (active)
O=S(=O)(O)C(F)(F)C(F)(F)C(F)(F)C(F)(F)C(F)(F)C(F)(F)F,outcome,[8],inactive
same,AC50,[9],3.97 µM (active)
same,outcome,[9],inactive
same,outcome,[1],inactive
same,outcome,[10],inactive
same,outcome,[2],inactive
same,outcome,[3],inactive
same,outcome,[4],inactive
same,outcome,[5],inactive
same,outcome,[6],inactive
same,AC50,[7],9.07 µM (active)
same,outcome,[7],inactive
ClC1=C(Cl)[C@]2(Cl)[C@@H]3[C@H]4C[C@H]([C@@H]5O[C@H]45)[C@@H]3[C@@]1(Cl)C2(Cl)Cl,outcome,[8],inactive
same,outcome,[9],inactive
same,outcome,[1],inactive
same,outcome,[10],inactive
same,outcome,[2],inactive
same,outcome,[3],inactive
same,outcome,[4],inactive
same,outcome,[6],inactive
same,outcome,[7],inactive
CCC(=O)O[C@H]1CC[C@H]2[C@@H]3CCC4=CC(=O)CC[C@]4(C)[C@H]3CC[C@]12C,outcome,[8],inactive
O=S(=O)(O)C(F)(F)C(F)(F)C(F)(F)C(F)(F)F,AC50,[9],11.4 µM (active)
same,outcome,[9],inactive
same,outcome,[1],inactive
same,AC50,[10],8.61 µM (active)
same,outcome,[2],inactive
same,outcome,[3],inactive
same,outcome,[4],inactive
same,outcome,[5],inactive
same,outcome,[6],inactive
same,AC50,[7],15 µM (active)
same,outcome,[7],inactive
Clc1ccc(C(c2ccccc2Cl)C(Cl)(Cl)Cl)cc1 (stereo not given),AC50,[9],4.03 µM (active)
same,AC50,[1],1.98 µM (active)
same,AC50,[10],4.01 µM (active)
same,outcome,[2],inactive
same,outcome,[3],inactive
same,AC50,[4],7.78 µM (active)
same,outcome,[5],inactive
same,AC50,[6],2.71 µM (active)
same,AC50,[7],2.73 µM (active)
ClC(Cl)=C(c1ccc(Cl)cc1)c1ccc(Cl)cc1,AC50,[9],4.01 µM (active)
same,AC50,[1],4.06 µM (active)
same,AC50,[10],5.08 µM (active)
same,AC50,[2],7.73 µM (active)
same,outcome,[3],inactive
same,AC50,[4],7.75 µM (active)
same,outcome,[5],inactive
same,AC50,[6],1.23 µM (active)
same,AC50,[7],4 µM (active)
ClC1=C(Cl)[C@]2(Cl)[C@@H]3[C@@H]4C[C@@H]([C@H]5O[C@@H]45)[C@@H]3[C@@]1(Cl)C2(Cl)Cl,AC50,[1],5.67 µM (active)
same,AC50,[10],10.2 µM (active)
same,AC50,[2],4.03 µM (active)
same,outcome,[3],inactive
same,outcome,[4],inactive
same,outcome,[5],inactive
same,AC50,[6],0.492 µM (active)
same,AC50,[7],10.8 µM (active)
c1ccc(-c2ccccc2)cc1,outcome,[8],inactive
NS(=O)(=O)C(F)(F)C(F)(F)C(F)(F)C(F)(F)C(F)(F)C(F)(F)C(F)(F)C(F)(F)F,AC50,[9],6.65 µM (active)
same,outcome,[9],inactive
same,outcome,[1],inactive
same,AC50,[10],4.13 µM (active) and 1.93 µM (active)
same,outcome,[2],inactive
same,outcome,[3],inactive
same,outcome,[4],inactive
same,outcome,[5],inactive
same,outcome,[6],inactive
same,AC50,[7],26.7 µM (active)
same,outcome,[7],inactive
C=CC(N)=O,outcome,[9],inactive
same,outcome,[1],inactive
same,outcome,[10],inactive
same,outcome,[2],inactive
same,outcome,[3],inactive
same,outcome,[4],inactive
same,outcome,[5],inactive
same,outcome,[6],inactive
same,outcome,[7],inactive
OCC(O)CO,outcome,[8],inactive
O=C(N[C@H]1CN2CCC1CC2)c1cc2ccoc2cn1,outcome,[8],inactive
Cc1cc(-c2ccc(N)c(C)c2)ccc1N,outcome,[8],inactive
c1cc2ccc3cccc4ccc(c1)c2c34,AC50,[8],0.0782 µM (active)
same,outcome,[9],inactive
same,outcome,[1],inactive
same,outcome,[10],inactive
same,outcome,[2],inactive
same,outcome,[3],inactive
same,outcome,[4],inactive
same,outcome,[5],inactive
same,outcome,[6],inactive
same,outcome,[7],inactive
Nc1ccc(-c2ccc(N)cc2)cc1,outcome,[8],inactive
CCOCCOC(C)=O,outcome,[8],inactive
Cc1cccc([N+](=O)[O-])c1,outcome,[8],inactive
CCOP(=S)(OCC)SCSC(C)(C)C,AC50,[9],18.2 µM (active) and 16.1 µM (active)
same,AC50,[1],23.2 µM (active)
same,outcome,[1],inactive
same,AC50,[10],23.1 µM (active) and 16.5 µM (active)
same,AC50,[2],17.4 µM (active)
same,outcome,[2],inactive
same,AC50,[3],23.5 µM (active)
same,outcome,[3],inactive
same,AC50,[4],23 µM (active) and 28.4 µM (active)
same,outcome,[5],inactive
same,AC50,[6],18.9 µM (active)
same,outcome,[6],inactive
same,AC50,[7],23.1 µM (active) and 13.9 µM (active)
